Among the data in PubChem BioAssay (NCI) are growth values, retold here.

Several values for one entry are separate records, joined by “and”; a condition that tells them apart may be missing. Identical values can stand only once. Compounds without any hit were thinned out: in the full panel of roughly 83,000, 20% have a hit.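 Assay: single dose, 48 h. Readout: percent growth (0 = no net growth; negative = cell death). Active: <10.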 A number with no mark means an inactive call. Activity calls are given as the source filed them.

The experiment has as its system MDA-MB-468 breast. As to the kind of experiment: NCI-60 one-dose screen, 48 h (100 = growth as untreated, 0 = no growth, -100 = all killed). The conditions noted are these: 10 µM unless noted.
Regarding `O=C(Nc1cccc2[nH]c(C(F)(F)F)nc12)c1ccc(-n2cnnn2)cc1`, the growth was 80%. With `Cc1nn(-c2ccccc2)c2nc(CCl)[nH]c(=O)c12`, the growth is 26.6%. Under `COc1nc(OC)nc(-c2cc(C(=O)c3ccc(Br)cc3)n3cc(C)cc(C)c23)n1` stands 51%. Under `Nc1ncnc2c1ccn2-c1cccc(NC(=O)c2cccc(C(F)(F)F)c2)c1` stands 31.3%; under `NC(=S)N/N=C(\c1ccc(Br)cc1)C1CC1`, 20% and 19%; under `CN1CCC(=C2c3ccccc3C=Cc3ccccc32)CC1`, 36%. Under `CCOC(=O)C(C#N)Cc1ccccc1` (stereo unspecified) stands 115%; under `CC(C)(C#N)N1CCN(c2ccccc2Cl)CC1`, 103%.

For the compound `COc1cc(-c2nc3ccccc3s2)ccc1NC(=O)COc1ccc(Cl)cc1`, the growth is 21.3%. Regarding `FC(F)(F)c1cccc(-c2nnn(Cc3cc(-c4cccc(Cl)c4)no3)n2)c1`, the growth is 102%. Under `COc1cc(-c2nc3cc(Cl)c(Cl)cc3[nH]2)ccc1OCC(=O)NN` stands 100%. Under `CC(C)(C)c1ccc(C(O)CCCN2CCC(C(O)(c3ccccc3)c3ccccc3)CC2)cc1` (stereo unspecified) stands -97.1% (active); under `N=C(N)c1ccc(-c2ccc(-c3ccc(F)cc3)o2)o1`, 5.37% (active). Under `COc1ccc(/C=N\NC(=O)c2ccncc2)cc1O` stands 92.8%; under `O=C(/C=C\c1cccc([N+](=O)[O-])c1)c1ccccc1`, -13.8% (active). For `COc1ccc2[nH]c(-c3ccccc3)c(C=C(C#N)C#N)c2c1`, the growth was -4.84% (active).
